From ChEMBL document CHEMBL3988442, “University of Dundee, Small-Polar-MMV Screening Library” (2021)
For some of these results: Measured potencies and affinities stand elsewhere.

Experiments:
Design in all cases: scale not given: direction of the effect not stated beside the values
[1] = target: Protein translocase subunit SecA (Escherichia coli (strain K12)) (UniProt P10408); test: Assay to Identify E. coli SecA ATPase Inhibitors; assay type: functional; conditions: 30 µM
[2] = target: T1, Ubiquitin-activating enzyme e1, putative (Leishmania donovani (strain BPK282A1)) (UniProt E9BSI1); test: Leishmania donovani Ubiquitin Activating Enzyme (LdE1); assay type: functional; conditions: 30 µM
T1 sequence (whole entry): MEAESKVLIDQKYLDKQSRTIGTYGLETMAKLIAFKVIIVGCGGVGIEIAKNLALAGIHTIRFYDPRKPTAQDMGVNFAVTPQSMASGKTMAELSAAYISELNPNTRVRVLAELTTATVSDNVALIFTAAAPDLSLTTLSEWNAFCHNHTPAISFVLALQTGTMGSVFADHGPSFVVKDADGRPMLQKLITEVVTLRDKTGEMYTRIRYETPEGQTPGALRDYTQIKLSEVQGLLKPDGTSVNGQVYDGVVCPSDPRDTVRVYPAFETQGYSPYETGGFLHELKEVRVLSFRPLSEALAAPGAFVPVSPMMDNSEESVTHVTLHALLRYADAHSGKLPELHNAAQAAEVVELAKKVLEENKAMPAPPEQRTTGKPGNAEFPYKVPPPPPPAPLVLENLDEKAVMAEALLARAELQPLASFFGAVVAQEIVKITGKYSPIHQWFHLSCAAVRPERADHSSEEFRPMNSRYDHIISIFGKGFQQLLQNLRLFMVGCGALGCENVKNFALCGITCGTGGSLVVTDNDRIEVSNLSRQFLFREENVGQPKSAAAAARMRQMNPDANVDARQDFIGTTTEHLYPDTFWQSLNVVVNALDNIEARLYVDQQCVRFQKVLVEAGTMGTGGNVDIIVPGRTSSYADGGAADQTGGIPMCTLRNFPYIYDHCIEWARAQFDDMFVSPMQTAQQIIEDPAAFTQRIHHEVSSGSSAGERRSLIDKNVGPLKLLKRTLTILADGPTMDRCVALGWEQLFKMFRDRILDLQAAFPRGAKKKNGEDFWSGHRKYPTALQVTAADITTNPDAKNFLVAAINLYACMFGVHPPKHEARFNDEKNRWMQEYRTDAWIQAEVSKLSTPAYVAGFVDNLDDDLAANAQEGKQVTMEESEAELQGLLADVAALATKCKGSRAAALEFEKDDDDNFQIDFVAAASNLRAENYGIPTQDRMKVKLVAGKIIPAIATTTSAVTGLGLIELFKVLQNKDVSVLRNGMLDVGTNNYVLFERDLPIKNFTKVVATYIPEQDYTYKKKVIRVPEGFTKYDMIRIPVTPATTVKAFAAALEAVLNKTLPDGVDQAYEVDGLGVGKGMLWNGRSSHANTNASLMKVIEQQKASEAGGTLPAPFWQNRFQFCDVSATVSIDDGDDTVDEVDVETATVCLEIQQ

[3] = target: T2, Aspartate--tRNA(Asp/Asn) ligase (Mycobacterium tuberculosis (strain ATCC 25618 / H37Rv)) (UniProt P9WFW3); test: Assay for Asp RNA synthetase-1 from Mycobacterium tuberculosis; assay type: functional; conditions: 30 µM; note: in the data most compounds retested in dose-response had high values
T2 sequence (whole entry): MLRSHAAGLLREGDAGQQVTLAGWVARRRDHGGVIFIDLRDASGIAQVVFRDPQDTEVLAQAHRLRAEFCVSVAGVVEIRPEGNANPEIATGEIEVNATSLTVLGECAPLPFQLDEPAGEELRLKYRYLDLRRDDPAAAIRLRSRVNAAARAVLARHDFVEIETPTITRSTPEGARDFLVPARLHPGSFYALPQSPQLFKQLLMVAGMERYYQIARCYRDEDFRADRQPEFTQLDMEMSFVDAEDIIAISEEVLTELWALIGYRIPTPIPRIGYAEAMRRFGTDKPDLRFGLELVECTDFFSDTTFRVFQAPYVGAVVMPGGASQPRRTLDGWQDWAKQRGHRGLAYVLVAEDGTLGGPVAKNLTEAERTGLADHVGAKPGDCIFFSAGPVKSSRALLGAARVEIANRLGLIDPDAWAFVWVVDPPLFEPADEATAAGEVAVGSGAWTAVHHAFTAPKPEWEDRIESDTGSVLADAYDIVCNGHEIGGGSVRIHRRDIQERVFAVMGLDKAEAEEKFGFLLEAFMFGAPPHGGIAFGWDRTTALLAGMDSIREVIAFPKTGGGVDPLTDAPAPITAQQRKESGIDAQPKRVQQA

[4] = target: AMP-activated protein kinase, AMPK (Homo sapiens) (UniProt P54646+O43741+P54619+Q9UGJ0+Q9Y478+Q13131+Q9UGI9); test: AMP-dependent Kinase enzyme assay. An in vitro enzyme assay that detects ADP turnover that is directly proportional to AMPK activity. This uses naive AMPK that is activated during the assay with MK-8722; assay type: functional; conditions: 30 µM
[5] = target: Sialic acid-binding Ig-like lectin 9 (Homo sapiens) (UniProt Q9Y336); test: Hs-Siglec9 ALPHAscreen SOP 20170721; conditions: 10 µM
Chain of Sialic acid-binding Ig-like lectin 9 (Homo sapiens) (Q9Y336 whole entry): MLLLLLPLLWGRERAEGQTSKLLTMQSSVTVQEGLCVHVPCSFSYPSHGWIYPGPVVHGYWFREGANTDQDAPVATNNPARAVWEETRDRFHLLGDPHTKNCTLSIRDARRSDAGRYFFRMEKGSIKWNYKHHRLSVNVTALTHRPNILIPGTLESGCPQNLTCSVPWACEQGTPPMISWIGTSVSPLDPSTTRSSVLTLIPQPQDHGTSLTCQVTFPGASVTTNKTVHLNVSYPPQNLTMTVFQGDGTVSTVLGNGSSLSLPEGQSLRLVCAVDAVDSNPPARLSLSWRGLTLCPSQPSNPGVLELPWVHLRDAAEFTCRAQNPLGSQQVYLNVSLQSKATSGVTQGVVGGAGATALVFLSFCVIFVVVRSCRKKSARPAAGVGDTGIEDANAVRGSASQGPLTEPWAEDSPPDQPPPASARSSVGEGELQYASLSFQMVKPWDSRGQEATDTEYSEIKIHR

Trypanosoma cruzi = test: Trypanosoma cruzi phosphomannomutase and mannose-1-phosphate guanylyltransferase assay; assay type: functional; conditions: 10 µM
[6] = target: T3, Arginase-2, mitochondrial (Homo sapiens) (UniProt P78540); test: in vitro enzyme assay to detect the production of urea directly proportional to the activity of Arginase II; assay type: functional; conditions: 33.3 µM; note: in the data most compounds retested in dose-response had high values
T3 sequence (whole entry): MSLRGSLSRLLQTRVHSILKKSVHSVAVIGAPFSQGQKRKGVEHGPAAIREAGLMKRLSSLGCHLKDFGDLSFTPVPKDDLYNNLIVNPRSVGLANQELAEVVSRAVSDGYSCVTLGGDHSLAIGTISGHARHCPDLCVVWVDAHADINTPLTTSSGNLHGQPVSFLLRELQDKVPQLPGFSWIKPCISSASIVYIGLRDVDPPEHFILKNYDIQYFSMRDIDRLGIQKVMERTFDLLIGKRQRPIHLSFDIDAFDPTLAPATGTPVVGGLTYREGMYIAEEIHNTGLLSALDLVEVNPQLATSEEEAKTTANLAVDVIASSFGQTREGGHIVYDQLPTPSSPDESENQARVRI

[7] = target: T4, Proteasome subunit beta (Trypanosoma cruzi) (UniProt O96673); test: Trypanosoma cruzi proteasome chymotrypsin-like activity (TcProtChymo) assay.; note: in the data most compounds retested in dose-response had high values; assay type: functional; conditions: 9.37 µM
T4 sequence (whole entry): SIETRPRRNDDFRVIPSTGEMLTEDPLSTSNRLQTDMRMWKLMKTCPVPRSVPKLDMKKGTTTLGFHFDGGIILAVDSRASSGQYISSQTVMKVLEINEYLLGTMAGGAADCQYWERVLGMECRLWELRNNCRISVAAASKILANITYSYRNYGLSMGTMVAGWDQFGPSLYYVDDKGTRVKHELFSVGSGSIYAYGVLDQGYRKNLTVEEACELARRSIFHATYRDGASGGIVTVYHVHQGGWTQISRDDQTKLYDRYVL

Homo sapiens = species: Homo sapiens; test: To identify inhibition of the IFN signalling (Jak-Stat) pathway via expression of an eGFP reporter gene under the control of an IFN-stimulated response element (ISRE) containing MxA promoter.; assay type: functional; conditions: 30 µM
[8] = target: Shiga toxin 2 (Escherichia coli O157:H7) (UniProt P09385+P09386); test: E. coli 0.157:H7 Shiga Toxin SOP - stx2 screening assay; assay type: functional; conditions: 30 µM
[9] = target: T5, Tyrosyl-tRNA synthetase, putative (Trypanosoma cruzi (strain CL Brener)) (UniProt Q4DSP6); test: Trypanosoma cruzi tyrosyl tRNA synthetase (TcYRS) _High Tyrosine SOP; assay type: functional; conditions: 30 µM; note: in the data most compounds retested in dose-response had high values
T5 sequence (whole entry): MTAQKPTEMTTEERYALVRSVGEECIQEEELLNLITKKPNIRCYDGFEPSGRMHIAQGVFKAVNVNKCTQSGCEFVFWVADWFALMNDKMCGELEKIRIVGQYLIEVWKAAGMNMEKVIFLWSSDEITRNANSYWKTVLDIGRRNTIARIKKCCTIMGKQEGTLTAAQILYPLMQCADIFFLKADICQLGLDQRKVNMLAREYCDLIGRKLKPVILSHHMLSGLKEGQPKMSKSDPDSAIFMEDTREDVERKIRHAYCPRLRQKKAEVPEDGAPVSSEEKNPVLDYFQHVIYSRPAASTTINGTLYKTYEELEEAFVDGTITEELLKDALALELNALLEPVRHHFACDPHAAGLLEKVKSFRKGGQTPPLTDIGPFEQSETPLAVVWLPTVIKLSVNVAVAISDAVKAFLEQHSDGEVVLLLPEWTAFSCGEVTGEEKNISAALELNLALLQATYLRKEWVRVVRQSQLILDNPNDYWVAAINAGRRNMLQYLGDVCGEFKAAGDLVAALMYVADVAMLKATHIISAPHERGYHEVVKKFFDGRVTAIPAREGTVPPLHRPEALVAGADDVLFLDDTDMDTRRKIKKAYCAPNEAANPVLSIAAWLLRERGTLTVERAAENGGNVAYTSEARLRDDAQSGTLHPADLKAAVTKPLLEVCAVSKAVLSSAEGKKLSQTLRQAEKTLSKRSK

[10] = target: T5, Tyrosyl-tRNA synthetase, putative (Trypanosoma cruzi (strain CL Brener)); test: Trypanosoma cruzi tyrosyl tRNA synthetase (TcYRS) SOP; assay type: functional; conditions: 30 µM
[11] = target: Chromo domain-containing protein 1 (Saccharomyces cerevisiae (strain ATCC 204508 / S288c) (Baker's yeast)) (UniProt P32657); test: ScCHD-1 Enzyme Inhibition Assay; assay type: functional; conditions: 30 µM; note: in the data most compounds retested in dose-response had high values
Chain of Chromo domain-containing protein 1 (Saccharomyces cerevisiae (strain ATCC 204508 / S288c) (Baker's yeast)) (P32657 whole entry, the tested form may be a part): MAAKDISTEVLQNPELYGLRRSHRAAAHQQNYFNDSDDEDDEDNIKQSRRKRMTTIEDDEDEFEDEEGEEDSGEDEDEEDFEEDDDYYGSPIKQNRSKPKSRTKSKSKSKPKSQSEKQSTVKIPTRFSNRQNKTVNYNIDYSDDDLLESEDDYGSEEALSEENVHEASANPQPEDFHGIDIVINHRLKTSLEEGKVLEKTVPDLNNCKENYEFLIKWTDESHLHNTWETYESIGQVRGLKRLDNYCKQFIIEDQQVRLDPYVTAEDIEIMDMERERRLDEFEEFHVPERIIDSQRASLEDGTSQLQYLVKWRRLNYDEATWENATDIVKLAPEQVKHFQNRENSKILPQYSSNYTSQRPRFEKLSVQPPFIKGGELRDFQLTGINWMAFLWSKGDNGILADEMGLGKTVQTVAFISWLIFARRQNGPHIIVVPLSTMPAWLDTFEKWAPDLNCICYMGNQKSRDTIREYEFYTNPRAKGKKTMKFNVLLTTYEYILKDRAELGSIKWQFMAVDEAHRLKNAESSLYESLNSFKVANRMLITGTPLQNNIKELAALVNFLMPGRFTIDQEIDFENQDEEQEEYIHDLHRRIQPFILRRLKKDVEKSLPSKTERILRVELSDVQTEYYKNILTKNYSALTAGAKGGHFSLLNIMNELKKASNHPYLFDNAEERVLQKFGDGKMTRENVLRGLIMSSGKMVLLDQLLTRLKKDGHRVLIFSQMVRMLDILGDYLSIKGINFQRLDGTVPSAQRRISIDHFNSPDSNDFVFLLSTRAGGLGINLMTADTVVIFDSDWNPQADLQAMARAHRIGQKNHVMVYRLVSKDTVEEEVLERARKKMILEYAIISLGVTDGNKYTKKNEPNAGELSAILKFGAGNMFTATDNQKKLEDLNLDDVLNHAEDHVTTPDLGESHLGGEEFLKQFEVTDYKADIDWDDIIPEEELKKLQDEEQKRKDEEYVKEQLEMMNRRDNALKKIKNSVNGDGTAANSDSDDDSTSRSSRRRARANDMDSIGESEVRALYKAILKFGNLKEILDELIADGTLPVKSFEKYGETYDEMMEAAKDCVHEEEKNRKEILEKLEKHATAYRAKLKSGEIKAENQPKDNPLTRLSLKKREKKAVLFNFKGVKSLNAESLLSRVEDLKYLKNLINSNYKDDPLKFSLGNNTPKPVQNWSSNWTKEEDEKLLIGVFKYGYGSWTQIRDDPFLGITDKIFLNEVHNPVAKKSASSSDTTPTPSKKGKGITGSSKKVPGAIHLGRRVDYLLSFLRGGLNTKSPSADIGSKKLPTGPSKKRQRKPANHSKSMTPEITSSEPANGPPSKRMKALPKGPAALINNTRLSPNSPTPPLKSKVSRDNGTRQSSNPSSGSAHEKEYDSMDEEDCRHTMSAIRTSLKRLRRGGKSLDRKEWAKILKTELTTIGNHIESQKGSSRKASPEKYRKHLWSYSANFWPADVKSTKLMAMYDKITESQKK

Chain of Protein translocase subunit SecA (Escherichia coli (strain K12)) (P10408 whole entry): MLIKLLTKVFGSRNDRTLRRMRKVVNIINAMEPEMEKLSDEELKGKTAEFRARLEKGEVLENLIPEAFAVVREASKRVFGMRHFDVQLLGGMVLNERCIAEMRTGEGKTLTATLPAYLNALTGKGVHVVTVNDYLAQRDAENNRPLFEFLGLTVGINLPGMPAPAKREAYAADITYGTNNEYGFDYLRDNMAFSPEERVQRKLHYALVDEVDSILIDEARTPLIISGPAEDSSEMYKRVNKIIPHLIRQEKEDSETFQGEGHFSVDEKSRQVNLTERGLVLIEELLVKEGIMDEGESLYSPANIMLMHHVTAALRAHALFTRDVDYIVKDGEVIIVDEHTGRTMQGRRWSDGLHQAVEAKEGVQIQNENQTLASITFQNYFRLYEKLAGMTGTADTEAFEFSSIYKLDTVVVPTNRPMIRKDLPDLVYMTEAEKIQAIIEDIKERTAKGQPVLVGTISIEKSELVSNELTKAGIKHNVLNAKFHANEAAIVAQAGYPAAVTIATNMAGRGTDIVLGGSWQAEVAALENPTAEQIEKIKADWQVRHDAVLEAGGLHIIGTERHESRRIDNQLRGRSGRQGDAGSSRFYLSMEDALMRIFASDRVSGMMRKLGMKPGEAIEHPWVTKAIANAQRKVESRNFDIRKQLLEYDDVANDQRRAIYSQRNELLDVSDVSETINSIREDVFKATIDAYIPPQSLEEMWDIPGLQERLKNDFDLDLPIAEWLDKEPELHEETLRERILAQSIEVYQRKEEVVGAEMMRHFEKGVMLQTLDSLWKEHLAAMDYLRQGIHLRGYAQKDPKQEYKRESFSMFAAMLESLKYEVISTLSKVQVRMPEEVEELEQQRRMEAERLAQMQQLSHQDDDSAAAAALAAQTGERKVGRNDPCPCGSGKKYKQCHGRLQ

Row | Structure (SMILES) | Percent Effect [1] [%] | Percent Effect [2] [%] | Percent Effect [3] [%] | Percent Effect [4] [%] | Percent Effect [5] [%] | Percent Effect (Trypanosoma cruzi) [%] | Percent Effect [6] [%] | Percent Effect [7] [%] | Percent Effect (Homo sapiens) [%] | Percent Effect [8] [%] | Percent Effect [9] [%] | Percent Effect [10] [%] | Percent Effect [11] [%]
1 | Cn1cc(CN2CC[C@H]3CO[C@H](CNc4ncccn4)[C@H]3C2)cn1 | -1.24 | 13.3 | -0.0582 | 1.6 | -7.11 | 5.02 | -57.2 | 9.4 | 3.12 | -32.2 | 7.29 | 22.5 | -6.99
2 | CCN1CCC2(CCC1=O)CN(c1ccnc(SC)n1)CCN2C (stereo unspecified) | -7.58 | 5.33 | -3.27 | 2.15 | 13 | -0.682 | 6.25 | 11.2 | 7.14 |  | 3.83 | 8.64 | -7.61
3 | COCCN1C[C@H]2[C@@H](C1)N(C(=O)COc1ccccc1)CC[C@H]2OC | -3.67 | 3.9 | -1.3 |  | 0.149 | 5.36 | -4.45 | 19.7 | -1.44 | -14.5 | 5.79 | 15.4 | 36.6
4 | Cc1nc(CN2CCO[C@H]3[C@@H](OCc4ccccn4)CC[C@@H]32)cs1 | -6.18 | 9.09 | 3.07 |  | -6.32 | -3.6 | -2.43 | 10.2 | 4.6 | -1.17 | 4.74 | 7.69 | -4.92
5 | CCc1noc(C(C)N2CCNCC2)n1 (stereo unspecified) | -5.07 | 5.33 | -11.9 |  | 0.232 | -0.602 | -2.22 | 13.3 | -0.55 | 6.76 | 2.63 | 2.56 | -9.82
6 | O=C(Nc1cccnc1)[C@@H]1C[C@H]2OCC[C@H]2N(Cc2ccsc2)C1 | -6.23 | 9.09 | -1.88 |  | 6.98 | 0.487 | -0.81 | 13.7 | 0.767 | -6.35 | 4.74 | 10.3 | -2.28
7 | CC(C)c1nccc([C@H]2C[C@@H]3CCN(Cc4ccco4)C[C@H]3O2)n1 | -6.35 | -3.9 | 9.38 |  | 3.38 | 4.58 | -7.69 | 14.4 | 3.14 | 5.36 | 6.84 | 15.4 | 1.21
8 | O=C1CC2(CCCNC2)C(=O)N1Cc1ccccc1 (stereo unspecified) | -1.32 | -16.9 | 1.23 |  | -1.16 | -6.57 | 0.457 | 16.4 | 15 | 2.48 | 2.9 | 0 | -9.23
9 | COCCNC(=O)c1cn(C(C)(C)C)c2ncccc12 | 107 | 6.67 | 2.31 |  | -7.99 | 0.197 | 6.2 | 11 | 3.2 | 4 | 0 | 10 | -17.6
10 | NC(=O)N1CC2(CCNCC2)c2cc(Cl)ccc21 | 0.158 | 1.3 | 0.933 |  | -0.465 | -3.38 | 4.11 | 8.84 | 10.9 | 4.45 | 0 | -2.5 | 2.33
